Measurements reported in PubChem BioAssay AID596 (National Center for Advancing Translational Sciences (NCATS), 2007).
Where “and” joins values, the source holds several entries; their conditions need not be identical. Identical values can stand only once. The whole screen tested about 71,000 compounds, of which about 1,400 (2%) were called active. Another 3% or so got no clear call; they are omitted. Calls follow the shape of the dose curve; as a rule, active = well fitted curve in the direction sought with a large enough effect; inconclusive = small, poorly fitted or top-dose-only effect; inactive = no such curve, though single readings can be large or run the other way. Only a selection was taken, and actives are over-represented in it overall. Some structures have more than one record in an assay (separate samples or runs), and their calls can disagree.

biological target: Microtubule-associated protein tau (Homo sapiens) (UniProt P10636); experiment: qHTS Assay for Tau Filament Binding; conditions: recombinant tau filaments, thioflavin S fluorescence, 15 h; series mostly up to 57.1 µM; activity change, negative = inhibition: at the top concentration;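 also: actives lower thioflavin S fluorescence by blocking filaments or displacing dye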
Sequence (P10636 whole entry, looked up): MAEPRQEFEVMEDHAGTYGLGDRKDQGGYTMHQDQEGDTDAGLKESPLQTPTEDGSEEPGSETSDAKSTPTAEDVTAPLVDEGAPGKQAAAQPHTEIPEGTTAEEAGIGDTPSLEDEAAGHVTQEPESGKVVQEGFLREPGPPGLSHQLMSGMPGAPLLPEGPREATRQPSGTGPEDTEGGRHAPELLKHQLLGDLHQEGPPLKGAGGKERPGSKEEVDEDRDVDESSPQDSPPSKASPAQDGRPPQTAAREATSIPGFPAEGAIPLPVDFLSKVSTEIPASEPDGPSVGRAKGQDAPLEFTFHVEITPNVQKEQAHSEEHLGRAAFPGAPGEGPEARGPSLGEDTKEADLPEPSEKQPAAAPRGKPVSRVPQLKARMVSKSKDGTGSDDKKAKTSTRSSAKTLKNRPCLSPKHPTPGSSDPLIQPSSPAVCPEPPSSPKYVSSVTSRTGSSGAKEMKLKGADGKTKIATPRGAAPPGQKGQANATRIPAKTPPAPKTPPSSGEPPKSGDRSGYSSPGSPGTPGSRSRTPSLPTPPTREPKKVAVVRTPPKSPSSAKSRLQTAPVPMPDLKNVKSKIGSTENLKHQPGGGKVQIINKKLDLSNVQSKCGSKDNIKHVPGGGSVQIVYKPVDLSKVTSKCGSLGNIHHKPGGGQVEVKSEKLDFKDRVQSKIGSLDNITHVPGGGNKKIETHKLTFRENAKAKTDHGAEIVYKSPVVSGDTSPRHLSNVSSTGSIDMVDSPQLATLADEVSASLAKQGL
Description: NIH Molecular Libraries Screening Centers Network [MLSCN]
NIH Chemical Genomics Center [NCGC]
Assay Provider: Jeffrey A. Kuret, Ohio State University
Tau monomers form filaments in vitro in the presence of anionic detergents or fatty acids. The dye Thioflavine S (ThS) binds to tau filaments and upon binding, increases in fluorescence several fold. Small molecules that displace ThS binding or prevent filament binding are identified by a reduction in ThS fluorescence. This assay used histidine-tagged, recombinant human tau protein containing the products of exons 2, 3, and 10 that was provided by Jeff Kuret, Ohio State University. To form filaments, 1 uM tau was incubated with 30 uM sodium octadecylsulfate (ODS) in reagent buffer (10 uM thioflavine S, 5 mM 1,4-dithioerythreitol (DTT), 100 mM sodium chloride, 10 mM HEPES pH 7.4) for 15 hrs at 37 C.
NCGC Assay Protocol Summary:
Assay Steps. Two uL/well of 2 uM tau in reagent buffer (10 uM thioflavine S, 5 mM DTT, 100 mM sodium chloride, 10 mM HEPES pH 7.4) was dispensed into solid black 1536-well plates. Twenty-three nL compound was transferred to the assay plate after which 2 uL/well of 60 uM ODS in reagent buffer was dispensed for a final assay volume of 4 uL /well. Following 15 hours of incubation at 37 C, fluorescence was detected by an Envision (Perkin Elmer) using 450/8 nm excitation and 510/23 nm emission.
Keywords: NIH Roadmap, MLSCN, MLI, MLSMR, qHTS, NCGC, Alzheimer's disease, Neurofibrillary lesions, tau, tubulin assembly, microtubule stability, cytoskeletal integrity, fibrillization, thioflavin dyes, Amyloidgenic
% is scaled to controls: 0 for no effect and ±100 for the full control effect; potency is read from the fitted curve at half-maximal effect.

SMILES	Potency	activity change, negative = inhibition
ClCCBr	–	-12.3% (inactive)
C=CC#N	–	-14.1% (inactive)
CC[C@@](O)(C(=O)O)c1cc2n(c(=O)c1CO)Cc1cc3ccccc3nc1-2	–	6.4% [at 11.4 µM] (inactive)
Nc1ccc(Cc2ccc(N)c(Cl)c2)cc1Cl	–	-16.2% (inactive)
CCNC[C@H](O)c1cccc(O)c1	–	4.3% [at 25.6 µM] (inactive)
Cc1cc(-c2ccc(N)c(C)c2)ccc1N	–	-17.3% (inactive)
Clc1cccc(Cl)c1Cl	–	2.2% (inactive)
CCCCC#N	–	1.9% (inactive)
O=C1C2(Cl)C3(Cl)C4(Cl)C(Cl)(Cl)C5(Cl)C3(Cl)C1(Cl)C5(Cl)C24Cl (stereo not given)	inactive and 15.8 µM (active)	–
CC(Cl)Cl	–	-2.3% (inactive)
c1ccc2c(c1)[I+]c1ccccc1-2	inactive and 39.8 µM (active)	–
C[C@]12CC[C@H](O)C[C@@H]1CC[C@H]1[C@H]2CC[C@]2(C)C(=O)CC[C@@H]12	inactive	–
c1ccc(CN2CC[C@@]3(CCCNC3)C2)cc1	–	8.4% (inactive)
CC(C)CC(C)Nc1ccc(Nc2ccccc2)cc1 (stereo not given)	15.8 µM (active)	–
ClC(Cl)=C(Cl)C(Cl)=C(Cl)Cl	–	-4.5% (inactive)
Clc1ccccc1	–	60.1% (inactive)
CC(C)(C)C(O)(CCc1ccc(Cl)cc1)Cn1cncn1 (stereo not given)	–	-11.7% [at 57.1 µM, filaments grown with octadecylsulfate alongside compound] (inactive)
Fc1ccc(C(OCCN2CCN(C/C=C\c3ccccc3)CC2)c2ccc(F)cc2)cc1	12.6 µM (active)	–
Nc1ccc([N+](=O)[O-])cc1	–	2.8% (inactive)
c1ccc(N2CC[C@@]3(CCCNC3)C2)nc1	–	1.4% (inactive)
CN1CCN(C(=O)O[C@@H]2c3nccnc3C(=O)N2c2ccc(Cl)cn2)CC1	inactive	–
CC(=O)c1c(O)c(C)c(O)c(Cc2c(O)c3c(c(C(=O)/C=C\c4ccccc4)c2O)OC(C)(C)C=C3)c1O	15.8 µM (active) and 25.1 µM (active)	–
O=C(Nc1cccc(F)c1)N1CC[C@@]2(CCCN(C(=O)Oc3ccccc3)C2)C1	–	4.7% (inactive)
N#CCCCl	inactive	–
CC(C)(Cc1c[nH]c2ccc(Cl)cc12)NCCOc1ccccc1OCC1CC1	–	49.6% (inactive)
